Laboratory results reported in PubChem BioAssay AID2401 (Southern Research Specialized Biocontainment Screening …, 2010).
Among all 2,200 compounds or so, about 530 (24%) were called active.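 The calls were made as follows: active = inhibition above a set limit at one or more concentrations of the dose series; inactive = inhibition under that limit at every dose.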 Not all results are given here. Entries with a potency or affinity are not part of this list.

assay: nmpC-GFP reporter counter-screen in S. Typhimurium, dose response, counter-screen for PhoP regulon inhibitor project, Salmonella Typhimurium, GFP fluorescence (AID 2401); settings: 4 h; series mostly up to 150 µM;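 also: S. typhimurium with Mg-insensitive nmpC-GFP reporter grown at 10 µM Mg2+; drop in reporter fluorescence reflects general culture growth inhibition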

SMILES	outcome
CC(CN1CCOCC1)C(=O)c1ccccc1 (configuration not stated)	inactive
O=C(NCCN1CCOCC1)c1ccc2ccccc2c1	inactive
Cc1ccc(-c2n[nH]c(=S)n2/N=C/c2cc3c(cc2[N+](=O)[O-])OCO3)cc1	inactive
O=Cc1cccn1Cc1ccccc1[N+](=O)[O-]	inactive
CCCn1c(/N=C/c2ccc3c(c2)OCO3)nc2ccccc21	inactive
C(=N\N1CCN(Cc2ccccc2)CC1)/c1cccnc1	inactive
COC(=O)c1sccc1N/N=C(\C)c1ccc(F)c(Cl)c1	inactive
Cc1cccc2nc(CSc3nc4ccccc4o3)cn12	inactive
Nc1nc(Nc2ccc(Cl)cc2)n[nH]1	inactive
Cn1c(SCC(=O)NC(=O)c2cccc([N+](=O)[O-])c2)nnc1-c1ccc(F)cc1	inactive
Cc1cc(C)c(NC(=S)NC(=O)c2ccc(-c3ccccc3)cc2)c(C)c1	inactive
O=C(NNc1c2ccccc2nc2ccccc12)c1ccccc1O	inactive
O=C(CSc1nnc(-c2cccnc2)o1)OC1CCCCC1	inactive
CCC(C)C(NC(=O)OCc1ccccc1)C(=O)OCN1C(=O)c2ccccc2C1=O (configuration not stated)	inactive
Cc1cc(C2=NNC(=NC3CC3)SC2)c(C)n1-c1ccccc1	inactive
CCn1c(CNC(=O)COc2ccc(C(C)C)cc2)nnc1SCC(=O)Nc1ccccc1	inactive
Clc1ccc(CNc2ccc(CNc3ncn[nH]3)cc2)cc1	inactive
Cc1cc(C(=O)N2CCN(C/C=C/c3ccccc3)CC2)no1	inactive
N#CC1(C#N)COC23CCCCC2C1(C#N)C(=N)O3 (configuration not stated)	inactive
CCCc1nn(C)c2c1C(c1cccnc1)C(C#N)=C(N)O2 (configuration not stated)	inactive
CCSc1nnc(NC(=O)Cc2cccc(OC)c2)s1	inactive
O=C(COC(=O)c1n[nH]c2ccccc12)NC(=O)NC12CC3CC(CC(C3)C1)C2	inactive
C#CCOc1c(Cl)cc(/C=N/O)cc1OC	inactive
Cc1ccc(N(CC(=O)N/N=C/c2ccco2)S(=O)(=O)c2ccccc2)cc1	inactive

SMILES	outcome
O=C(Nc1cccnc1)c1cc(F)cc(F)c1	inactive
Cc1[nH]c2ccccc2c1C1=NNC(=Nc2ccc(F)cc2)SC1	inactive
O=C(CCC(=O)c1cccs1)OCC(=O)N1CCN(S(=O)(=O)c2ccccc2)CC1	inactive
CCOC(=O)CCC(NC(=O)c1ccc(NCN2C(=O)CCC2=O)cc1)C(=O)OCC (configuration not stated)	inactive
Cc1ccc(S(=O)(=O)NCc2ccc(C(=O)N3CCN(c4ccccn4)CC3)cc2)cc1	inactive
COCCNCCOc1ccccc1-c1ccccc1	inactive
O=C(NCc1ccco1)c1cccc(Nc2nc3ccc(Br)cc3[nH]2)c1	inactive
Nc1cc(N)cc(-c2nc3ccccc3[nH]2)c1	inactive
Cc1ccc(C)c(-c2nc3ccc(N)cc3[nH]2)c1	inactive
O=C(OCC1O[C@@H](OC(=O)c2cc(O)c(O)c(O)c2)[C@@H](OC(=O)c2cc(O)c(O)c(O)c2)[C@@H](OC(=O)c2cc(O)c(O)c(O)c2)[C@@H]1OC(=O)c1cc(O)c(O)c(O)c1)c1cc(O)c(O)c(O)c1 (some centres not stated)	inactive
Cc1nn(C)c(C)c1S(=O)(=O)N1CCC(C(=O)NC2CCCCC2)CC1	inactive
Oc1[nH]c(=S)sc1/C=C1\C(c2ccccc2)=Nc2ccccc21	inactive
C#CCn1c(=NC(=O)c2cc(Cl)sc2Cl)sc2cc(S(N)(=O)=O)ccc21	inactive
O=C(O)C1(P(=O)(c2ccccc2)c2ccccc2)CCC1	inactive
Cc1cc(C)c2c(=O)[nH]c(SCC(=O)Nc3ccc(N(C)C)cc3)nc2n1	inactive
CC(C)c1ccc(O)c(NC(=O)c2cncc(Br)c2)c1	inactive
Cc1cc2nn(-c3ccccc3)nc2cc1NC(=O)c1cccs1	inactive
Cc1ccc(/C=C2\SC(=S)N(Cc3ccccc3)C2=O)o1	inactive
O=C(Nc1ccsc1C(=O)NC1CCCCC1)c1ccccc1	inactive
CCOC(=O)c1c(NC(=O)COc2ncnc3ccccc23)sc(C)c1CC	inactive
CCOC(=O)CCCc1c[nH]c2ccccc12	inactive
O=C(c1ccccc1)c1coc2ccc(O)c(Cl)c12	inactive
CCCCN(C)C(=O)c1cn(C)c2ccc(S(=O)(=O)N(C)C)cc2c1=O	inactive
Cc1nc(CC(=O)c2ccc(O)cc2O)cs1	inactive

SMILES	outcome
COC(=O)c1sccc1NC(=O)c1cccnc1	inactive
O=C(CSc1ccc(Cl)cc1)Nc1ccccc1N1CCN(C(=O)c2ccc(Cl)cc2)CC1	inactive
COc1ccc(-c2csc(Nc3cccnc3)n2)cc1	inactive
CC(=O)NC12CC3CC(C1)CC(C(=O)OCC(=O)c1ccc4c(c1)OCCO4)(C3)C2	inactive
COc1ccc(CC(=O)n2nc(-c3ccccc3)nc2NCc2ccco2)cc1	inactive
CC(C)(C)c1ccc(C2CC2C(=O)N/N=C\c2cc3ccccc3nc2Cl)cc1 (configuration not stated)	inactive
CCCCn1c(N)nc2ccccc21	inactive
CCCn1c(N)nc2ccccc21	inactive
CSc1nc2ccccc2n1Cc1cccc(F)c1	inactive
COc1ccc2c(c1)nc(N)n2Cc1ccccc1	inactive
CCOC(=O)c1[nH]c2ccccc2c1NC(=O)NC1CCCCC1	inactive
O=C(OCC#CCSc1nnc(-c2cccc3ccccc23)o1)c1ccco1	inactive
Cc1ccc2nc(C(F)OC(F)(F)F)[nH]c2c1 (configuration not stated)	inactive
O=C(CC1SC(=NCc2ccccc2)NC1=O)Nc1ccccc1 (configuration not stated)	inactive
COc1ccc(OCCn2cc(/C=N/NC(=O)c3ccncc3)c3ccccc32)cc1	inactive
COc1ccc2ccccc2c1/C=N/NC(=O)c1sc(N)c(C#N)c1C	inactive
COc1ccc(NC(=O)c2ccc(OC)cc2)cc1	inactive
CC(=O)n1cc(/C=N/NC(=O)c2sc(C)nc2C)c2ccccc21	inactive
CC(=O)c1c(C)nc(-c2ccc(Cl)cc2)nc1N=CN(C)C	inactive
O=C1CN(C(=O)COC(=O)CCC(=O)c2ccc3c(c2)OCCO3)c2ccccc2N1	inactive
Cc1cccc(-n2c(N)cc(=O)[nH]c2=S)c1C	inactive
Oc1cccc2ccc[n+](CC(O)Cn3c4ccccc4c4ccccc43)c12 (configuration not stated)	inactive
OCCN(CCO)CC(O)Cn1c2ccccc2c2ccccc21 (configuration not stated)	inactive
Cc1cc(C)c(C#N)c(SCc2cn3ccccc3n2)n1	inactive

SMILES	outcome
CCCCNC(=O)Oc1cccc(N2CCCC2=O)c1	inactive
COc1ccc(Cl)cc1C(=O)CSc1nc(N)cc(N)n1	inactive
COc1ccccc1N1CCN(C/C(O)=C(\C#N)c2nc(-c3ccccc3)cs2)CC1	inactive
Cc1nc(-c2ccccc2)cc(=O)[nH]1	inactive
CC(CCc1ccccc1)NC(=O)c1ccccc1 (configuration not stated)	inactive
Cn1c(NCc2ccccc2O)nc2ccccc21	inactive
COCC(=O)N=Nc1c(O)[nH]c2ccccc12	inactive
C/C(=N\NC(=S)Nc1ccc(F)cc1)c1ccc2c(c1)OCCO2	inactive
COc1cccc(C=NCCNC(=O)c2nonc2N)c1O	inactive
Nc1nonc1-n1nnc(C(=O)N/N=C/c2ccc(Br)cc2)c1CSC1=NCCS1	inactive
Nc1nonc1C(=O)NCCN=Cc1cc(Cc2ccccc2)cc(Br)c1O	inactive
COC(=O)Cc1c(C)nc2nc(NCc3ccc(Cl)cc3)[nH]n2c1=O	inactive
CC(C)CNC(=S)NC1CCCC1	inactive
O=C(OCC(=O)c1ccccc1Cl)c1cnccn1	inactive
Cc1ccc(C(=O)C2COC(=O)C2)cc1 (configuration not stated)	inactive
COc1ccc(S(=O)(=O)N2CCN(C(=O)c3c(C)nn(-c4ccccc4)c3Cl)CC2)cc1	inactive
COc1ccccc1CC(=O)N1CCN(c2ccccn2)CC1	inactive
COc1ccc(-n2c(C)cc(C(=O)Cn3nc(C(=O)O)c4ccccc4c3=O)c2C)cc1	inactive
O=C(CN1CCCCC1)Nc1cccc2c1OCO2	inactive
COc1ccccc1NS(=O)(=O)c1cc(NC(=S)Nc2cc(C)cc(C)c2)ccc1Cl	inactive
CN(CC(=O)NCc1cccc(F)c1)C(=O)c1ccco1	inactive
O=S(=O)(Nc1cc(Sc2cccc3cccnc23)c(O)c2ccccc12)c1ccc(F)cc1	inactive
O=C(c1ccco1)N1CCN(c2ncnc3c2[nH]c2ccccc23)CC1	inactive
COC(=O)c1ccc(Sc2ccccc2NS(=O)(=O)c2ccc(C)cc2)nc1	inactive

SMILES	outcome
COCCCNc1ccnc2c(Cl)cccc12	inactive
CC(=O)Nc1cccc(-c2csc(Nc3cccc(C)n3)n2)c1	inactive
Cc1ccc(-n2c(C)cc(C3=NNC(=NC4CC4)SC3)c2C)cc1C	inactive
COc1ccc(NC(=O)c2sccc2SCC#N)cc1	inactive
CCOC(=O)CN1C(=O)C(C)(C)Oc2ccc(C(=O)Nc3ccccc3OC)cc21	inactive
C=CCSC1=Nc2sccc2C2=NC(=O)CN12	inactive
Cc1ccn2cc(CSc3ccccc3N)nc2c1	inactive
COc1cccc(N=Cc2c[nH][nH]c2=O)c1	inactive
CO/N=C\CC(=O)Nc1ccc(F)cc1	inactive
COc1ccccc1N1CCN(C(=O)CSc2nc3ccccc3o2)CC1	inactive
CCC(C)NC(=O)c1ccccc1NC(=O)C(C)N(c1ccccc1)S(C)(=O)=O (configuration not stated)	inactive
FC(F)(F)COc1nc(OCC(F)(F)F)nc(N2CCN(c3ccccc3)CC2)n1	inactive
CC(=O)Nc1nc2nc(-c3ccccc3)cc(-c3ccccc3)n2n1	inactive
Cc1cccc(Sc2c([N+](=O)[O-])ncn2C)c1	inactive
S=C(NCc1cccnc1)Nc1ccc(Cl)c(Cl)c1	inactive
Cn1ccnc1C(O)c1ccc(OCc2ccccc2)cc1 (configuration not stated)	inactive
O=C(c1cnsn1)N1CCN(c2ccccc2)CC1	inactive
O=C(Nc1ccc(F)cc1)c1ccccc1F	inactive
CC(C)(C)NS(=O)(=O)c1ccc(CCC(=O)N2CCOCC2)cc1	inactive
O=[N+]([O-])c1ccc(-n2nnnc2-c2ccccc2)c([N+](=O)[O-])c1	inactive
O=c1ccc2ccc(Oc3ccc([N+](=O)[O-])cc3[N+](=O)[O-])cc2o1	inactive
